Data reported in PubChem BioAssay (Tox21).
“And” between values parts separate entries of the source, which are not always exact repeats. Equal entries are not always repeated. Inconclusive results are not listed. The source made the active and inactive calls. Unless noted, calls follow the shape of the dose curve; as a rule, active = well fitted curve in the direction sought with a large enough effect in the repeat runs; inconclusive = weak or mixed curves; inactive = no such curve, though single readings can be large; an effect the other way counts as inactive or inconclusive.

Experiments:
[1] = A CellTox Green Cytotoxicity Assay to monitor cytotoxicity in HEK293 cells - 8 hour (AID 1224884); also: nearly all actives have a fitted effect of over 35% in size; also: potency is read from the fitted curve at half-maximal effect
How it was run: (§1)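 Nonlytic real-time cytotoxicity: HEK293 + CellTox Green reagent plated, 5 h preincubation, pintool compound addition (23 nL in DMSO), 37 C for 40 h, fluorescence measured at successive time points.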

[2] = qHTS RealTime-Glo MT Cell Viability Assay in HEK293 cells - 24 hour (AID 1224886); also: nearly all actives have a fitted effect of over 50% in size; also: potency is read from the fitted curve at half-maximal effect
How it was run: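 HEK293 cells were seeded at 600 cells/well together with NanoLuc luciferase and cell-permeant prosubstrate, preincubated 5 h at 37 C/5% CO2, then given compound in DMSO by pintool. Luminescence from viable-cell prosubstrate reduction was read repeatedly over 40 h.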

[3] = A CellTox Green Cytotoxicity Assay to monitor cytotoxicity in HEK293 cells - 16 hour (AID 1224888); also: nearly all actives have a fitted effect of over 35% in size; also: potency is read from the fitted curve at half-maximal effect
How it was run: as §1

[4] = qHTS RealTime-Glo MT Cell Viability Assay in HepG2 cells - 0 hour (AID 1224889); also: nearly all actives have a fitted effect of over 50% in size; also: potency is read from the fitted curve at half-maximal effect
How it was run: (§2)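 HepG2 cells were seeded at 600 cells/well together with NanoLuc luciferase and a cell-permeant prosubstrate, preincubated 5 h at 37 C/5% CO2, then pin-dosed with compounds in DMSO. Nonlytic luminescence from viable cells was read at each time point.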

[5] = A CellTox Green Cytotoxicity Assay to monitor cytotoxicity in HepG2 cells - 8 hour (AID 1224890); also: nearly all actives have a fitted effect of over 45% in size; also: potency is read from the fitted curve at half-maximal effect
How it was run: (§3)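 Read-out is fluorescence of a cyanine dye excluded from live cells that stains DNA of dead HepG2 cells, with signal proportional to cytotoxicity. Plates were read at 0, 8, 16, 24, 32 and 40 h after compound addition.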

[6] = qHTS assay to identify small molecule antagonists of the estrogen receptor alpha (ER-alpha) signaling pathway using the BG1 cell line in the presence of 0.1 nM 17-beta-estradiol - cell viability counter screen (AID 1259241); also: % is scaled to controls: 0 for no effect and ±100 for the full control effect; nearly all actives have a fitted effect of over 40% in size
How it was run: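 The cell line endogenously expresses full-length ER-alpha and carries four EREs driving luciferase. Cells are cultured 5 days hormone-free, treated 22 hr with compounds and 0.1 nM estradiol, then viability is read by fluorescence.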

[7] = biological target: Estrogen receptor (Homo sapiens) (UniProt P03372); assay: qHTS assay to identify small molecule antagonists of the estrogen receptor alpha (ER-alpha) signaling pathway using the BG1 cell line in the presence of 0.1 nM 17-beta-estradiol (AID 1259244); also: nearly all actives have a fitted effect of over 50% in size; also: potency is read from the fitted curve at half-maximal effect
How it was run: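 Cells: VM7Luc4E2, endogenous ER-alpha, 4x ERE-luc stable. Pre-culture 5 d, phenol red-free, charcoal-stripped FBS. Plated 24 h, compound + E2 0.1 nM final, 22 h 37C/5% CO2. Readout ONE-Glo luminescence.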

[8] = qHTS assay to identify small molecule HDAC inhibitors (AID 1259364); also: top concentration of the series differs between compounds; % is scaled to controls: 0 for no effect and ±100 for the full control effect; nearly all actives have a fitted effect of over 45% in size
How it was run: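 Luminescence from a cell-permeant luminogenic class I/II HDAC substrate reports endogenous deacetylase activity in intact HCT-116 cells treated with compounds for 2 h.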

[9] = qHTS assay to identify small molecule HDAC inhibitors - cell viability counter screen (AID 1259365); also: series mostly up to about 92 µM; % is scaled to controls: 0 for no effect and ±100 for the full control effect; nearly all actives have a fitted effect of over 50% in size
How it was run: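 Viability readout: CellTiter-Glo luminescence. Wild-type HCT-116 cells, 2hr compound treatment following overnight attachment at 37 C.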

[10] = qHTS assay to identify small molecule antagonists of the sonic hedgehog signaling (Shh) pathway - cell viability counter screen (AID 1259367); also: nearly all actives have a fitted effect of over 55% in size; also: potency is read from the fitted curve at half-maximal effect
How it was run: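 Seed 3T3 Gli1-Luc cells at 2,000 per well; incubate 4 hr; add compound in DMSO, then conditioned medium; incubate at 37C with 5% CO2; add CellTiter-Fluor after 23 hr; read fluorescence 1 hr later.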

[11] = qHTS assay to identify small molecule agonists of the sonic hedgehog signaling (Shh) pathway (AID 1259368; calls by dose curve; also: nearly all actives have a fitted effect of over 15% in size; also: potency is read from the fitted curve at half-maximal effect)
How it was run: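 3T3Gli1-Luc (NIH/3T3 clone, stable Gli1-Luc); 4 hr pre-incubation, then cpd in DMSO 24 hr, 37 C/5% CO2; luciferase reagent 30 min RT; luminescence.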

[12] = A CellTox Green Cytotoxicity Assay to monitor cytotoxicity in HEK293 cells - 32 hour (AID 1224881); also: nearly all actives have a fitted effect of over 40% in size; also: potency is read from the fitted curve at half-maximal effect
How it was run: as §1

[13] = qHTS RealTime-Glo MT Cell Viability Assay in HepG2 cells - 16 hour (AID 1224885); also: nearly all actives have a fitted effect of over 50% in size; also: potency is read from the fitted curve at half-maximal effect
How it was run: as §2

[14] = qHTS assay to identify small molecule agonists of the sonic hedgehog signaling (Shh) pathway - cell viability counter screen (AID 1259366); also: nearly all actives have a fitted effect of over 50% in size; also: potency is read from the fitted curve at half-maximal effect
How it was run: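 Viability measured fluorometrically (CellTiter-Fluor, 1hr, 37C) in 3T3 Gli1-Luc reporter cells after 23hr compound exposure within a 24hr incubation at 37C/5% CO2.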

[15] = A CellTox Green Cytotoxicity Assay to monitor cytotoxicity in HepG2 cells - 32 hour (AID 1224883); also: nearly all actives have a fitted effect of over 50% in size; also: potency is read from the fitted curve at half-maximal effect
How it was run: as §3

[16] = qHTS RealTime-Glo MT Cell Viability Assay in HEK293 cells - 8 hour (AID 1224887); also: nearly all actives have a fitted effect of over 50% in size; also: potency is read from the fitted curve at half-maximal effect
How it was run: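 Cells were seeded together with NanoLuc luciferase and a prosubstrate that viable cells reduce to a luciferase substrate. After a 5 h incubation at 37 C/5% CO2, compounds were added and luminescence was measured repeatedly during 40 h of treatment.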

[17] = qHTS assay to identify small molecule antagonists of the androgen receptor (AR) signaling pathway using the MDA cell line in the presence of 0.5 nM R1881 - cell viability counter screen (AID 1259242); also: % is scaled to controls: 0 for no effect and ±100 for the full control effect; nearly all actives have a fitted effect of over 45% in size
How it was run: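 Counter screen for cytotoxicity run in the same wells as the AR antagonist reporter screen: MDA-kb2 cells were treated 16 hr with test compounds and 0.5 nM R1881, then live-cell protease activity was measured by fluorescence.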

[18] = A CellTox Green Cytotoxicity Assay to monitor cytotoxicity in HepG2 cells - 0 hour (AID 1224882); also: % is scaled to controls: 0 for no effect and ±100 for the full control effect; nearly all actives have a fitted effect of over 35% in size
How it was run: as §3

[19] = qHTS assay to identify small molecule phospholipidosis (PLD) inducers (AID 1259344; active = well fitted curve in the direction sought with a large enough effect; an effect the other way counts as inactive or inconclusive; also: % is scaled to controls: 0 for no effect and ±100 for the full control effect)
How it was run: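 Quantitative HTS in HepG2: compound plus LipidTOX Red dye for 24 h, paraformaldehyde fixation with Hoechst 33342, widefield high-content imaging; amiodarone as positive and DMSO as negative control.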

[20] = biological target: Androgen receptor (Homo sapiens) (UniProt P10275); assay: qHTS assay to identify small molecule antagonists of the androgen receptor (AR) signaling pathway using the MDA cell line in the presence of 0.5 nM R1881 (AID 1259243)
How it was run: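 Luciferase luminescence is the read-out: compounds are tested for suppressing 0.5 nM R1881-driven MMTV reporter activity in MDA-kb2 cells after 16 hr at 37C.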

Estrogen receptor (Homo sapiens), sequence (P03372 whole entry, looked up): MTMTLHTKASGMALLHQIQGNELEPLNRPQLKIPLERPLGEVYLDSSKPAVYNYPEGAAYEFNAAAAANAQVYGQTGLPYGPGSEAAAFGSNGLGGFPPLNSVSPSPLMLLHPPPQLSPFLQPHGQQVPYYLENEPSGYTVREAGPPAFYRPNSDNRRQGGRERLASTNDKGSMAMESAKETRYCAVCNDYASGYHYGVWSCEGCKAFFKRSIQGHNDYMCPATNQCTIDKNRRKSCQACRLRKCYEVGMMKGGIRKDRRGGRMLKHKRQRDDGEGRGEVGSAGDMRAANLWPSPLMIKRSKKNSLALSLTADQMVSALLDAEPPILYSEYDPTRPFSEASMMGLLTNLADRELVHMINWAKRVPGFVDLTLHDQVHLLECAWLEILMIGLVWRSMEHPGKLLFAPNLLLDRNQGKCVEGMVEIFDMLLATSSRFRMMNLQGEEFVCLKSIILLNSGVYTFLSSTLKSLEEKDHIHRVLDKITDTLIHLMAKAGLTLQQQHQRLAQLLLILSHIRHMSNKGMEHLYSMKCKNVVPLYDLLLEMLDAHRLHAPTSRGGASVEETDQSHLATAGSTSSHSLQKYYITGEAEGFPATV
Androgen receptor (Homo sapiens), sequence (P10275 whole entry, looked up): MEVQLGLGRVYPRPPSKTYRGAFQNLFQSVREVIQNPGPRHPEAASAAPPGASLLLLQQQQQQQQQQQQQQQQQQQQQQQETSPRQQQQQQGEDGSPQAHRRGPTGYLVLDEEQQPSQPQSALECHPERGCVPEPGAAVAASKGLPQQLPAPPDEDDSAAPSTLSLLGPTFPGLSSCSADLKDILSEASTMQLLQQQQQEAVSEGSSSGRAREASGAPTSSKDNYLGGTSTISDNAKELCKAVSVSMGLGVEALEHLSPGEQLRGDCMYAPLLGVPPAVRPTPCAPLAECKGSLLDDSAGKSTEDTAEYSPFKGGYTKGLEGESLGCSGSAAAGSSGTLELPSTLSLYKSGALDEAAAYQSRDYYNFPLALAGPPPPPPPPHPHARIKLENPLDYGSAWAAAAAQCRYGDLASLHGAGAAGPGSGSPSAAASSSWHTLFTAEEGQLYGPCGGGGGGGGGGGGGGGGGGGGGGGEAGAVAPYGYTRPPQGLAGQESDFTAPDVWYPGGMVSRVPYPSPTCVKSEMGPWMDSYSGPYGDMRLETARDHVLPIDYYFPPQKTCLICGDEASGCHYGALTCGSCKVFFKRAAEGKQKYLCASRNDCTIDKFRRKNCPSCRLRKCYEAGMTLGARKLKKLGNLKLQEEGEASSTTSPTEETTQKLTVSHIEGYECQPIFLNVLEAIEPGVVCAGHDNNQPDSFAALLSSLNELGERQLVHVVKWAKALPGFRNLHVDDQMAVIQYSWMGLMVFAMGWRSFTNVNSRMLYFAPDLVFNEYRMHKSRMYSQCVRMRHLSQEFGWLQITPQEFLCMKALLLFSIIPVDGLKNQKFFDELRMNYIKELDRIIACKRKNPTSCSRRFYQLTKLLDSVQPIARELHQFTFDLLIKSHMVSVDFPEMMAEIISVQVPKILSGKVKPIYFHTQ

O=S1(=O)OCC2C(CO1)C1(Cl)C(Cl)=C(Cl)C2(Cl)C1(Cl)Cl (centres undefined)
active: Potency [2] 19.5 µM | Potency [7] 54.5 µM
inactive: Potency [1] | Potency [3] | Potency [4] | Potency [5] | Potency [6] | Potency [8] | Potency [9] | Potency [10] | Potency [11]

O=C(NC(=O)c1c(F)cccc1F)Nc1ccc(Oc2ccc(C(F)(F)F)cc2Cl)cc1F
inactive: Potency [12] | Potency [1] | Potency [13] | Potency [3] | Potency [4] | Potency [5] | Potency [8] | Potency [9] | Potency [14] | Potency [10] | Potency [11]

O=S1OCC2C(CO1)C1(Cl)C(Cl)=C(Cl)C2(Cl)C1(Cl)Cl (centres undefined)
inactive: Potency [4] | Potency [6] | Potency [17] | Potency [8] | Potency [9] | Potency [11]
active: Potency [12] 49 µM and 54.9 µM | Potency [15] 54.9 µM | Potency [13] 48.9 µM | Potency [2] 21.9 µM and 38.9 µM | Potency [16] 43.6 µM | Potency [5] 54.9 µM | Potency [10] 48.5 µM

CCN1CCC2(CC1)COc1cc3c(cc12)N(C(=O)c1ccc(-c2ccc(-c4nnc(C)o4)cc2C)cc1)CC3
inactive: Potency [18] | Potency [8] | Potency [9] | Potency [11]
active: Potency [15] 45.2 µM | Potency [13] 45.2 µM | Potency [2] 12.7 µM | Potency [16] 20.2 µM | Potency [4] 20.2 µM | Potency [5] 50.7 µM | Potency [7] 50.2 µM | Potency [14] 63.3 µM | Potency [10] 63.3 µM

FC(F)C(F)(F)OCC(Cn1cncn1)c1ccc(Cl)cc1Cl (centres undefined)
inactive: Potency [18] | Potency [1] | Potency [3] | Potency [4] | Potency [17] | Potency [8] | Potency [9] | Potency [11]
active: Potency [15] 48.7 µM | Potency [2] 21.7 µM | Potency [14] 48.3 µM

O=C(Nc1ccc(F)cc1F)c1cccnc1Oc1cccc(C(F)(F)F)c1
inactive: Potency [15] | Potency [13] | Potency [2] | Potency [16] | Potency [3] | Potency [4] | Potency [5] | Potency [6] | Potency [17] | Potency [8] | Potency [9] | Potency [14] | Potency [10] | Potency [11]

CC(C)=CCN1CC[C@@]2(C)c3cc(O)ccc3C[C@@H]1[C@@H]2C
inactive: Potency [12] | Potency [15] | Potency [13] | Potency [16] | Potency [3] | Potency [4] | Potency [5] | Potency [17] | outcome [19] | Potency [8] | Potency [9] | Potency [14] | Potency [10] | Potency [11]

Oc1ccc([C@H]2CNCc3c2ccc(O)c3O)cc1O
active: Potency [15] 26.8 µM | Potency [1] 26.8 µM | Potency [3] 26.8 µM | Potency [5] 26.8 µM
inactive: Potency [4] | Potency [17] | Potency [7] | PLD induction [19] -2.7% [at 7.66 µM] | Potency [8] | Potency [9] | Potency [14] | Potency [10] | Potency [11]

CSC(C)(C)/C=N/O
inactive: Potency [12] | Potency [1] | Potency [13] | Potency [2] | Potency [16] | Potency [3] | Potency [4] | Potency [5] | Potency [6] | Potency [17] | Potency [8] | Potency [9] | Potency [14] | Potency [10] | Potency [11]

COP(=O)(OC)O/C(=C\Cl)c1cc(Cl)c(Cl)cc1Cl
active: Potency [20] 68.6 µM
inactive: Potency [12] | Potency [1] | Potency [2] | Potency [16] | Potency [3] | Potency [5] | Potency [6] | Potency [17] | Potency [8] | Potency [9] | Potency [14] | Potency [10] | Potency [11]

CN1[C@@H]2CC[C@H]1CC(O)C2 (some centres undefined)
inactive: Potency [12] | Potency [1] | Potency [13] | Potency [2] | Potency [16] | Potency [3] | Potency [4] | Potency [6] | Potency [17] | Potency [7] | Potency [8] | Potency [9] | Potency [14] | Potency [10] | Potency [11]

CC(=O)[O-].CC(=O)[O-].[Co+2]
active: Potency [11] 54.5 µM
inactive: Potency [12] | Potency [15] | Potency [13] | Potency [2] | Potency [16] | Potency [3] | Potency [4] | Potency [5] | Potency [6] | Potency [17] | Potency [8] | Potency [9]

CCCCN(CCCC)C(=S)S
inactive: Potency [12] | Potency [1] | Potency [13] | Potency [2] | Potency [16] | Potency [3] | Potency [4] | Potency [5] | Potency [6] | Potency [17] | Potency [7] | Potency [8] | Potency [9] | Potency [14] | Potency [11]

CC1=C2C[C@H]3[C@@H](CC=C4C[C@@H](O)CC[C@@]43C)[C@@H]2CC[C@]12O[C@@H]1C[C@H](C)CN[C@H]1[C@H]2C
active: Potency [15] 26.8 µM
inactive: Potency [18] | Potency [1] | Potency [13] | Potency [3] | Potency [5] | Potency [6] | Potency [7] | Potency [9] | Potency [14] | Potency [10] | Potency [11]
